# Compounds without any hit were thinned out: in the full panel of roughly 83,000, 20% have a hit.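 How to read the values: 0–100, growth inhibition (40 = 60% inhibited); 0, no net growth; -100 to 0, cell death (-40 = 40% of starting cells died; -100 = all dead).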 A number with no mark means an inactive call. Calls of active or inactive are those of the source. How the source made its calls: active means growth percent below 10; inactive means the rest.
# What was measured:
# Assay in all cases: NCI-60 one-dose screen, 48 h (100 = growth as untreated, 0 = no growth, -100 = all killed)
# Conditions in all cases: 10 µM unless noted
# RPMI-8226 leukemia = system: RPMI-8226 leukemia
# OVCAR-8 ovarian = system: OVCAR-8 ovarian
# OVCAR-5 ovarian = system: OVCAR-5 ovarian
# OVCAR-4 ovarian = system: OVCAR-4 ovarian
# SK-OV-3 ovarian = system: SK-OV-3 ovarian
# IGROV1 ovarian = system: IGROV1 ovarian
# OVCAR-3 ovarian = system: OVCAR-3 ovarian
# NCI/ADR-RES ovarian = system: NCI/ADR-RES ovarian
# T-47D breast = system: T-47D breast
# BT-549 breast = system: BT-549 breast
# MDA-MB-435 melanoma = system: MDA-MB-435 melanoma
# SW-620 colon = system: SW-620 colon
# MCF7 breast = system: MCF7 breast
# HCT-116 colon = system: HCT-116 colon
# HCC-2998 colon = system: HCC-2998 colon
# KM12 colon = system: KM12 colon
# HS 578T breast = system: HS 578T breast
Compound,growth (RPMI-8226 leukemia),growth (OVCAR-8 ovarian),growth (OVCAR-5 ovarian),growth (OVCAR-4 ovarian),growth (SK-OV-3 ovarian),growth (IGROV1 ovarian),growth (OVCAR-3 ovarian),growth (NCI/ADR-RES ovarian),growth (T-47D breast),growth (BT-549 breast),growth (MDA-MB-435 melanoma),growth (SW-620 colon),growth (MCF7 breast),growth (HCT-116 colon),growth (HCC-2998 colon),growth (KM12 colon),growth (HS 578T breast)
CCOC(=O)c1ccc(Nc2ncnc3ccc(NC(=O)c4ccccc4)cc23)cc1,69.2%,86.7%,96.2%,89.2%,100%,103%,94.4%,86.8%,65.6%,86.5%,91.1%,96%,75.7%,91.4%,97.3%,75.2%,
COc1cc(C2=NNC(c3ccc(N(C)C)cc3)C2)cc(OC)c1OC (stereo not given),16%,24.7%,30.4%,52.2%,19.5%,35.4%,5.84% (active),,45.8%,,19%,20%,20.2%,9.9% (active),7.82% (active),14.4%,-21.7% (active)
O=[N+]([O-])c1ccc(Oc2ccc(-c3ccccc3)cc2)cc1,75.2%,92.1%,99.2%,69.6%,92.6%,85.3%,99.3%,91.8%,60.6%,,101%,99%,84.4%,73.4%,92.2%,89.5%,
O=C(/C(=C/c1ccc([N+](=O)[O-])cc1)SCc1ccccc1)c1ccc(Cl)cc1,-15.8% (active),76.2%,95.4%,74.5%,87.6%,57%,70.6%,62%,47.8%,89.2%,85.7%,4.23% (active),7.72% (active),30.5%,97.3%,65.6%,
CN(C)C1=NCCN1,95.2%,104%,104%,114%,109%,104%,104%,106%,110%,97.5%,110%,106%,97.2%,98.7%,101%,100%,
CC[C@H](Nc1ncnc2nc[nH]c12)c1nc2cccc(CC(=O)c3ccc(C(=O)NO)cc3)c2c(=O)n1-c1ccccc1,45.1%,81.3%,97.9%,78.3%,98.8%,89.1%,76.9%,94%,50.7%,85.8%,97.6%,96.3%,77.9%,90.5%,88.9%,93.5%,
O=C(Nc1ccc(S(=O)(=O)NC2CCCCCC2)cc1)C(c1ccccc1)S(=O)(=O)c1ccc(F)cc1 (stereo not given),-23.1% (active),8.45% (active),5.42% (active),4.28% (active),3.67% (active),9.4% (active),3.59% (active),,8.11% (active),,-17% (active),24.6%,0.0605% (active),5.61% (active),15.4%,5.09% (active),-2.41% (active)
CC(=O)ON1CCCC(P(=O)(OCOC(=O)C(C)(C)C)OCOC(=O)C(C)(C)C)C1=O (stereo not given),-47.5% (active),-0.681% (active),17.7%,13.3%,6.56% (active),-28.4% (active),2.58% (active),-2.01% (active),16.4%,-1.15% (active),27%,16.5%,-1.76% (active),0.623% (active),-36.8% (active),-11.5% (active),
COc1cc(C2CC(c3ccc(Nc4nc(NCCO)nc(NCCO)n4)cc3)=NN2c2cc(Cl)cc(Cl)c2)cc(OC)c1OC (stereo not given),-13.8% (active),11.9%,54.6%,-20.1% (active),108%,4.18% (active),-22.5% (active),53.1%,75.4%,-27.2% (active),-15.9% (active),-4.18% (active),-60.9% (active),9.76% (active),24.4%,-25.6% (active),
Nc1ccc(C(=O)Nc2cccc(C(=O)Nc3ccc4c(O)c(N=Nc5ccc(N=Nc6ccc(S(=O)(=O)O)cc6)cc5)c(S(=O)(=O)O)cc4c3)c2)cc1,103%,110%,106%,101%,101%,102%,107%,99.2%,108%,111%,106%,105%,94.8%,91.8%,98%,104%,
CCCCCCCCCCCCCC1=NCC[N+]1(CCO)Cc1ccccc1 (stereo not given),-47.2% (active),-83% (active),-15% (active),-28.5% (active),48.8%,-72.6% (active),-86.9% (active),-60.1% (active),-72.8% (active),-50.7% (active),-91.8% (active),-78.2% (active),-84.8% (active),-90.8% (active),-75.3% (active),-85.1% (active),
Cc1ccccc1NC(=O)c1sc2nc(C)c(C(C)O)cc2c1N (stereo not given),64.1%,58.1%,87.8%,92.9%,47.5%,57.6%,27.8%,29.4%,54%,57.8%,1.71% (active),36.8%,21%,22%,67.9%,27.7%,
N#Cc1ccc(N2Cc3cc(Cl)ccc3OC3=C2C(=O)N(Cc2ccc(F)cc2)C3=O)cc1,-21.8% (active),-26.9% (active),-1.59% (active),-25.8% (active),102%,-5.53% (active),-89% (active),10.1%,-70.3% (active),-63.3% (active),-48.8% (active),-81% (active),-19.5% (active),-90.4% (active),42.2%,52.6%,
CCCn1cc(/C=N\N=C2\C(=O)Nc3ccc(C)cc32)c2ccccc21,-24.9% (active),47.5%,84.6%,41.8%,88.4%,39.4%,2.1% (active),76.3%,39.6%,63.5%,-26.6% (active),36.7%,8.92% (active),39.9%,47%,59.9%,
COc1cc(/C=C/CO)cc(OC)c1O[C@@H]1O[C@H](CO)[C@@H](O)[C@H](O)[C@H]1O,99.3%,98.8%,92.4%,100%,100%,104%,108%,106%,93.1%,,102%,94%,93.2%,95.8%,102%,105%,
CCCn1c2cc(OCc3cn(-c4ccc(Br)cc4)nn3)ccc2c2ccnc(C)c21,33%,50.8%,68.3%,-44% (active),85.7%,49.1%,60.5%,,66.6%,90.2%,85.4%,47.4%,62.4%,54.7%,83.4%,67.6%,66.9%
C1=CC2=CC=C3C=CC=C4C(c5nc6c7ccccc7c7ccccc7c6[nH]5)=CC(=C1)C2C34 (stereo not given),89.5%,97.7%,115%,119%,93.9%,86.8%,93.4%,92.9%,60%,97.3%,99.9%,98.3%,76.9%,83.3%,111%,86.5%,
CN(CCC#N)C(=O)Nc1ccccc1,107%,102%,111%,104%,100%,106%,108%,,97.2%,102%,107%,103%,100%,109%,108%,104%,105%
COC(=O)CCc1n(Cc2ccc3ccccc3c2)c2ccccc2[n+]1Cc1ccc2ccccc2c1,-21.3% (active),6.77% (active),18%,7.13% (active),10.8%,-26.4% (active),-14.2% (active),100%,-0.425% (active),-7.25% (active),-13.5% (active),12.1%,1.95% (active),0.405% (active),-2.47% (active),-58.7% (active),

# — PubChem BioAssay (NCI)
